# In the supplement of paper PMC12340641:
# Whole data set: some 1,000 compounds, median “relative growth in counter assay (no AraC = 100%, AraC + DMSO = 0%)” near -1.1, cut for the highest 2% near 20. This is one part of a sample in which the highest values are shown more often than they occur.
# Tested on: HEK293FT dCK*-only
# Assay: relative growth in counter assay (no AraC = 100%, AraC + DMSO = 0%); higher = more growth rescue independent of IKZF1
# Details: compound concentration: 5 uM; AraC concentration: 0.3 uM; overnight pretreatment + 4 days AraC
# Experimental: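 Growth recovery screen of the molecular-glue-like (Specs) library. HEK293FT cells expressing a dCK*-IKZF1 fusion (primary) or dCK* alone (counter) were pretreated overnight with compound at 5 uM, then given 0.3 uM AraC for 4 days. Hoechst nuclei were counted by imaging. Primary: normalised to pomalidomide (100%) and DMSO (0%), mean of 2 replicates. Counter: normalised to no-AraC (100%) and AraC+DMSO (0%), single replicate.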
row,Structure (SMILES),relative growth in counter assay [%]
1,Cc1cnc(Nc2cccc(C3CN(C(=O)C4CC4c4ccc(Cl)cc4)CCO3)n2)s1 (centres undefined),28.7
2,Cc1cnc(Nc2cccc(C3CCN(C(=O)C4(NC(=O)C(C)C)CCCCC4)CC3)n2)s1,-24.4
3,Cc1cc(NS(=O)(=O)c2ccc(NC(=O)c3cc4ccccc4o3)cc2)nc(C)n1,-3.17
4,Cc1csc(Nc2cccc(C3CN(C(=O)CCC4CCCC4)CCO3)n2)n1 (centres undefined),32.3
5,CC(=O)Nc1ccc(S(=O)(=O)Nc2ccccn2)cc1,-7.51
6,Cc1ccc2[nH]nc(C(=O)N3CCCC3c3cccc(Nc4nc(C)cs4)n3)c2c1 (centres undefined),2.1
7,CC(=O)Nc1ccc(S(=O)(=O)Nc2ncccn2)cc1,-1.98
8,Cc1ccc(S(=O)(=O)Nc2ccc(S(=O)(=O)Nc3nccc(C)n3)cc2)cc1,-5.66
9,O=C(C1CCCCC1)N1CCC(c2cccc(Nc3nccs3)n2)CC1,-10.8
10,Cc1cc(NS(=O)(=O)c2ccc(NC(=O)C3COc4ccccc4O3)cc2)nc(C)n1 (centres undefined),-10.4
11,Cc1cc(C)c2[nH]c3nc(SCC(=O)Nc4cccc(Cl)c4C)nnc3c2c1,-20.1
12,CCCc1cnc(Nc2cccc(C3CCN(C(=O)C(C)(C)NC(=O)COC)CC3)n2)s1,-2.68
13,CC(=O)Nc1cccc(-c2csc(Nc3cccc(C)n3)n2)c1,5.94
14,COc1cccc(CC(=O)N2CCC(c3cccc(Nc4nc(C)c(C)s4)n3)CC2)c1,2.52
15,Cc1ccc(Cl)cc1NC(=O)CSc1nnc2c(n1)[nH]c1ccc(F)cc12,-2.7
16,Cc1cnc(Nc2cccc(C3CN(C(=O)C45CC6CC(CC(C6)C4)C5)CCO3)n2)s1 (centres undefined),-1.75
17,CNC(=O)C(c1cccc(Nc2ncc(C)s2)n1)C1CCN(C(=O)c2cccc(Cl)c2F)CC1 (centres undefined),-0.24
18,NCC(=O)N1CCC(c2cccc(Nc3ncc(Cl)s3)n2)CC1,-23.9
19,CC(Oc1ccccc1)C(=O)Nc1ccc(S(=O)(=O)Nc2ncccn2)cc1 (centres undefined),0.06
20,Cc1cnc(Nc2cccc(C3CCN(C(=O)C4CCC4)CC3)n2)s1,-21
21,Cc1cc(C)nc(NS(=O)(=O)c2ccc(NC(=O)CCl)cc2)n1,23.6
22,O=C(C1CCCCC1)N1CCOC(c2cccc(Nc3ncc(Cc4ccc(F)cc4)s3)n2)C1 (centres undefined),-1.26
23,CCOC(=O)c1nc[nH]c1C(=O)N1CCOC(c2cccc(Nc3ncc(C)s3)n2)C1 (centres undefined),-2.22
24,Cc1cnc(Nc2cccc(CC3CCN(C(=O)C4CCCCC4)CC3)n2)s1,-6.51
25,CCCc1cnc(Nc2cccc(C3CCN(C(=O)[C@@H]4CCCCN4)CC3)n2)s1,-21.3

row,Structure (SMILES),relative growth in counter assay [%]
1,Cc1ccnc(NS(=O)(=O)c2ccc(NC(=O)Cc3c(F)cccc3Cl)cc2)n1,10
2,Cc1cnc(Nc2cccc(C3CCN(C(=O)C4CCC(=O)N4)CC3)n2)s1 (centres undefined),-24.6
3,Cc1cc(C)nc(NS(=O)(=O)c2ccc(Nc3nc(-c4ccc(Cl)cc4)cs3)cc2)n1,-7.62
4,Cc1csc(Nc2cccc(C3CN(C(=O)Cn4nc(C)ccc4=O)CCO3)n2)n1 (centres undefined),-2.02
5,Cc1csc(Nc2cccc(C3CCCN3C(=O)c3cn4cc(Cl)ccc4n3)n2)n1 (centres undefined),22.3
6,O=C(Nc1ccc(S(=O)(=O)Nc2ccccn2)cc1)c1ccco1,4.23
7,O=C1CCC(N2C(=O)c3cccc(N4CCC(C(=O)O)CC4)c3C2=O)C(=O)N1 (centres undefined),3.86
8,Cc1csc(Nc2cccc(C3CCCN3C(=O)c3cnc(C)nc3C)n2)n1 (centres undefined),-4.08
9,CC(=O)Nc1ccc(C(=O)Nc2ccc(S(=O)(=O)Nc3nccc(C)n3)cc2)cc1,-3.58
10,CC(=O)N1CCC(Cc2cccc(Nc3nc(C)cs3)n2)CC1,24.3
11,CCOCC(=O)Nc1ccc(S(=O)(=O)Nc2ncccn2)cc1,-2.18
12,COc1cccc(CCC(=O)N2CCOC(c3cccc(Nc4ncc(C)s4)n3)C2)c1 (centres undefined),6.36
13,O=C1CCC(N2C(=O)c3cc(F)c(N4CCN(CCC5CCNCC5)CC4)cc3C2=O)C(=O)N1 (centres undefined),1.21
14,Cc1csc(Nc2cccc(C3CN(C(=O)CCCc4ccc(F)cc4)CCO3)n2)n1 (centres undefined),36.2
15,CC1(C)C=C(CC(=O)N2CCOC(c3cccc(Nc4nccs4)n3)C2)CC(C)(C)N1 (centres undefined),6.81
16,CCOc1ccccc1OCC(=O)Nc1ccc(S(=O)(=O)Nc2ncccn2)cc1,2.46
17,CC(C)(C)N1CC(C(=O)Nc2ccc(S(=O)(=O)Nc3ncccn3)cc2)CC1=O (centres undefined),4.79
18,CS(=O)(=O)Nc1ccc(S(=O)(=O)Nc2ncccn2)cc1,3.46
19,CC(=O)Nc1ccc(-c2csc(Nc3ccc(Cl)cn3)n2)cc1,-4.91
20,CC(C)c1ccc(OCC(=O)Nc2ccc(S(=O)(=O)Nc3ccccn3)cc2)cc1,4.55
21,O=C(O)CCOCCOCCOCCOCCNc1ccc2c(c1)C(=O)N(C1CCC(=O)NC1=O)C2=O (centres undefined),9.95
22,Cc1ccc(Nc2nc(-c3sc(NC(=O)c4ccccc4)nc3C)cs2)nc1,74.3
23,CCCc1cnc(Nc2cccc(C3CCN(C(=O)C4CCCCC4)CC3)n2)s1,-19.4
24,COc1cc(NS(=O)(=O)c2ccc(NC(=O)/C=C/C(=O)O)cc2)nc(OC)n1,2.31
